Our source for the cytotoxicity call values is the antibiotic and cytotoxicity screens of Wong et al. (2023).

Structures are written as SMILES. The whole screen tested about 39,000 compounds, of which about 1,500 (3.8%) were called active. What follows is part of a selection rich in actives, with near analogues and random picks from the rest.

In the test the test system is HSkMC (human skeletal muscle cells). Put plainly: cytotoxicity call (relative viability < 0.9). The conditions noted are these: 10 µM.
Turning to `C[C@@H]1CN([C@H](C)CO)C(=O)c2cc(NC(=O)Nc3ccc(F)cc3)ccc2O[C@@H]1CN(C)Cc1ccc(Cl)c(Cl)c1`, the cytotoxicity call was “inactive”.
With `C[C@@H]1CN([C@@H](C)CO)C(=O)c2cc(NC(=O)Nc3ccc(C(F)(F)F)cc3)ccc2O[C@H]1CN(C)S(=O)(=O)c1ccc(F)cc1`, the cytotoxicity call is “inactive”.
On to `C[C@@H]1CCCCO[C@@H](CN(C)CC2CCCCC2)[C@H](C)CN([C@@H](C)CO)C(=O)c2cc(NC(=O)Nc3ccc(F)cc3)ccc2O1`, for which the cytotoxicity call was “inactive”.
In the case of `O=C1O[C@H](c2ccccc2)[C@H](c2ccccc2)N2[C@H]1[C@@H](C(=O)N1CCCCCCC1)[C@]1(C(=O)Nc3ccccc31)[C@H]2c1ccc(O)cc1`, the cytotoxicity call is “active”.
For `C[C@H]1CN([C@@H](C)CO)C(=O)Cc2cc(NC(=O)Nc3ccc4c(c3)OCO4)ccc2O[C@H]1CN(C)Cc1ccc(Cl)c(Cl)c1` the value was “active”.
For `C[C@@H]1CN([C@H](C)CO)C(=O)c2c(c3ccccc3n2C)-c2ccccc2CO[C@H]1CN(C)Cc1ccccc1C(F)(F)F`, the cytotoxicity call was “active”.
On to `C[C@H]1CN([C@@H](C)CO)C(=O)c2cccc(NC(=O)Nc3ccc4c(c3)OCO4)c2O[C@H]1CN(C)S(C)(=O)=O`, for which the cytotoxicity call is “inactive”.
For `C[C@@H]1CN([C@@H](C)CO)C(=O)c2cccc(NS(=O)(=O)c3ccc(F)cc3)c2O[C@@H]1CN(C)C(=O)Nc1ccc(C(F)(F)F)cc1`, the cytotoxicity call was “inactive”.
For `COC(=O)c1c(CC[C@@H](CO)NC(=O)N[C@H](Cn2cc(Cc3ccccc3)nn2)C(C)C)oc(C(C)=O)c1C(=O)OC` the value was “inactive”; for `COc1ccc(NC(=O)Nc2cccc3c2O[C@H](CN(C)Cc2ccc(C(F)(F)F)cc2)[C@@H](C)CN([C@@H](C)CO)C3=O)cc1`, “inactive”.
Regarding `C[C@@H]1CCCCO[C@H](CN(C)C(=O)Nc2cccc3ccccc23)[C@@H](C)CN([C@H](C)CO)C(=O)c2cc(NS(=O)(=O)c3ccc(Cl)cc3)ccc2O1`, the cytotoxicity call is “active”.
For `CC1(C)[C@H]2CC[C@@]1(C)c1nn(-c3ccccc3)c(C(F)(F)F)c12`, the cytotoxicity call is “inactive”.
With `Cc1noc(C)c1NC(=O)N(C)C[C@@H]1OCCCC[C@@H](C)Oc2ccc(NC(=O)CCCCCC(=O)Nc3ccccc3N)cc2C(=O)N([C@H](C)CO)C[C@@H]1C`, the cytotoxicity call is “inactive”.
As to `COc1ccc(S(=O)(=O)N(C)C[C@@H]2Oc3ccc(N(C)C)cc3CC(=O)N([C@@H](C)CO)C[C@H]2C)cc1`, the cytotoxicity call was “inactive”.
For `C[C@H](CO)N1C[C@H](C)[C@H](CN(C)Cc2ccc(Cl)c(Cl)c2)Oc2ccc(NS(=O)(=O)c3ccc(Cl)cc3)cc2C1=O`, the cytotoxicity call was “active”.
For `C[C@@H]1CCCCO[C@H](CN(C)C(=O)Nc2ccc(C(F)(F)F)cc2)[C@@H](C)CN([C@@H](C)CO)C(=O)c2cc(NS(=O)(=O)c3ccc(Cl)cc3)ccc2O1` the value was “active”; for `Cc1cc(=O)oc2cc(O[C@H]3O[C@@H](CO)[C@@H](O)[C@@H](O)[C@@H]3O)ccc12`, “inactive”; for `COC(=O)c1c(C(=O)OC)c2n(c(=O)c1-c1ccccc1)[C@@H]1c3ccccc3O[C@@](COCc3ccc(OC)cc3)([C@@H]1CO[Si](C)(C)C(C)(C)C)N2C`, “inactive”.
As for `C[C@H](CO)N1C[C@H](C)[C@H](CN(C)S(C)(=O)=O)Oc2c(NS(=O)(=O)c3cn(C)cn3)cccc2C1=O`, the cytotoxicity call was “inactive”.
For `C[C@H]1CN([C@@H](C)CO)C(=O)c2cc(NC(=O)Nc3ccc(C(F)(F)F)cc3)ccc2O[C@@H]1CN(C)C(=O)NC1CCCCC1` the value was “inactive”.
As for `C[C@H]1CN([C@@H](C)CO)C(=O)c2cccc(NC(=O)Nc3cccc4ccccc34)c2O[C@H]1CN(C)C(=O)NC1CCCCC1`, the cytotoxicity call is “inactive”.
For `CCC1(O)C(=O)OCc2c1cc1n(c2=O)Cc2cc3cc(O)ccc3nc2-1` (configuration not stated), the cytotoxicity call is “inactive”.
Consider `C[C@@H]1CCCCO[C@H](CN(C)C(=O)NC2CCCCC2)[C@H](C)CN([C@H](C)CO)C(=O)c2cc(NC(=O)Nc3ccc(C(F)(F)F)cc3)ccc2O1`, for which the cytotoxicity call was “active”.
As for `COc1ccc(NC(=O)N(C)C[C@H]2Oc3ccc(NS(=O)(=O)c4c(C)noc4C)cc3C(=O)N([C@@H](C)CO)C[C@H]2C)cc1`, the cytotoxicity call was “inactive”.
For `COc1ccc2c3c([nH]c2c1)[C@H](CO)N(C[C@]13CCN(CC1)CC1CCCCC1)C(=O)Nc1c(noc1C)C`, the cytotoxicity call is “inactive”.
Consider `C=C1C(c2ccc(C)cc2)=CCc2cc(C)cc(C)c21`, for which the cytotoxicity call was “inactive”.
Take `NC(=S)c1cnccn1`: the cytotoxicity call was “inactive”.
As to `C[C@@H]1CN([C@H](C)CO)C(=O)Cc2cc(NC(=O)CCCCCC(=O)Nc3ccccc3N)ccc2O[C@@H]1CN(C)C(=O)Nc1ccc(F)cc1`, the cytotoxicity call was “inactive”.
As to `C[C@@H]1O[C@@H](O[C@@H]2[C@@H](O)[C@@H](O[C@@H]3O[C@@H](CO)[C@H](O)[C@H]3O)[C@H](OC(=O)[C@]34CCC(C)(C)C[C@H]3C3=CC[C@H]5[C@@]6(C)C[C@H](O)[C@H](O[C@@H]7O[C@@H](C)[C@H](O)[C@@H](O[C@@H]8OC[C@@H](O)[C@H](O)[C@H]8O[C@@H]8O[C@H](CO)[C@@H](O)[C@H](O)[C@H]8O)[C@H]7O)[C@@](C)(CO)[C@@H]6CC[C@@]5(C)[C@]3(C)C[C@H]4O)O[C@H]2C)[C@H](O)[C@H](O)[C@H]1O`, the cytotoxicity call was “inactive”.
Regarding `O=c1n(-c2ccc(F)cc2)nc2n1CCCN2`, the cytotoxicity call is “inactive”.
Regarding `C[C@@H]1CN([C@@H](C)CO)C(=O)c2cc(NC(=O)Nc3ccccc3)ccc2O[C@@H](C)CCCCO[C@@H]1CN(C)Cc1ccc(C(F)(F)F)cc1`, the cytotoxicity call was “inactive”.
For `C[C@H]1CN([C@@H](C)CO)C(=O)c2cc(NC(=O)Cc3cn(C)c4ccccc34)ccc2O[C@H]1CN(C)Cc1ccc(Cl)c(Cl)c1`, the cytotoxicity call was “inactive”.
Consider `COCC#Cc1cnc2c(c1)C(=O)N([C@@H](C)CO)C[C@@H](C)[C@@H](CN(C)S(=O)(=O)c1ccccc1)O2`, for which the cytotoxicity call was “inactive”.
Turning to `Clc1cccn2nnnc12`, the cytotoxicity call was “inactive”.
Regarding `C=CCNC(=O)[C@@H]1[C@H]2C(=O)O[C@H](c3ccccc3)[C@H](c3ccccc3)N2[C@H](c2ccc(OCCO)cc2)[C@@]12C(=O)Nc1ccc(C#CC3=CCCCC3)cc12`, the cytotoxicity call is “inactive”.
Turning to `C[C@@H]1CCCCO[C@@H](CN(C)C(=O)Nc2ccccc2)[C@H](C)CN([C@H](C)CO)C(=O)c2cc(NC(=O)Nc3ccccc3)ccc2O1`, the cytotoxicity call was “inactive”.
As to `C[C@@H]1CN([C@@H](C)CO)C(=O)c2cc(NC(=O)Nc3ccc(F)cc3)ccc2O[C@@H]1CN(C)Cc1ccc(Oc2ccccc2)cc1`, the cytotoxicity call was “active”.
With `C[C@@H]1CN([C@H](C)CO)C(=O)Cc2cc(NC(=O)CCCCCC(=O)Nc3ccccc3N)ccc2O[C@@H]1CN(C)Cc1ccc(Cl)c(Cl)c1`, the cytotoxicity call was “inactive”.
In the case of `COc1ccccc1C#Cc1ccc2c(c1)O[C@H](CN(C)Cc1cccnc1)[C@H](C)CN([C@H](C)CO)S2(=O)=O`, the cytotoxicity call was “inactive”.
For the molecule `C[C@@H]1CN([C@H](C)CO)C(=O)c2c(c3ccccc3n2C)-c2ccccc2CO[C@H]1CN(C)C(=O)Nc1ccc(-c2ccccc2)cc1`, the cytotoxicity call was “inactive”.
On to `C[C@@H]1CN([C@H](C)CO)C(=O)Cc2cc(NC(=O)Nc3ccc(F)cc3)ccc2O[C@H]1CN(C)Cc1ccc(Oc2ccccc2)cc1`, for which the cytotoxicity call was “active”.
As to `CO[C@H](C(=O)N(C)C[C@@H]1OCc2ccccc2-c2c(n(C)c3ccccc23)C(=O)N([C@@H](C)CO)C[C@@H]1C)c1ccccc1`, the cytotoxicity call is “inactive”.
With `C[C@@H]1CCCCO[C@H](CN(C)C(=O)Nc2ccccc2)[C@@H](C)CN([C@H](C)CO)C(=O)c2cc(NC(=O)Nc3ccc(F)cc3)ccc2O1`, the cytotoxicity call is “inactive”.
For the molecule `C[C@@H]1CN([C@@H](C)CO)C(=O)c2cccc(NC(=O)Nc3ccc(C(F)(F)F)cc3)c2O[C@@H]1CN(C)S(=O)(=O)c1ccc(Cl)cc1`, the cytotoxicity call was “inactive”.
To `COc1ccc(S(=O)(=O)Nc2ccc3c(c2)C(=O)N([C@@H](C)CO)C[C@H](C)[C@H](CN(C)Cc2ccc(C(F)(F)F)cc2)OCCCC[C@H](C)O3)cc1` belongs “active”; to `COc1cccc(CNC(=O)c2cc3c(c(-c4cccc(-c5cccc(C#N)c5)c4)n2)[C@H](CCO)N([S@@](=O)C(C)(C)C)C3)c1`, “inactive”; to `COc1ccc(CCN2C(=O)[C@@]3(c4ccc([N+](=O)[O-])cc4)CC(=O)N(CC45CC6CC(CC(C6)C4)C5)[C@@H]3c3ccc(CO)cc32)cc1`, “inactive”.
For `C[C@@H]1CCCCO[C@H](CN(C)Cc2ccccc2)[C@@H](C)CN([C@H](C)CO)C(=O)c2cc(NS(=O)(=O)c3ccccc3)ccc2O1`, the cytotoxicity call is “inactive”.
For `Oc1ccc(C2(c3ccccc3F)CCC(F)(F)CC2)cc1` the value was “inactive”; for `C[C@H](CO)N1C[C@H](C)[C@H](CN(C)C(=O)Nc2cccc3ccccc23)Oc2c(NC(=O)Nc3ccc(C(F)(F)F)cc3)cccc2C1=O`, “inactive”; for `C=CC[C@H](CC(=O)N[C@@H](CO)Cc1ccccc1)C(=O)N[C@@H](COC(=O)[C@@H](CC=C)Cc1ccc(F)cc1)Cc1c[nH]c2ccccc12`, “inactive”.
Turning to `C=CC[C@H](CC(=O)NCCO)C(=O)N[C@@H](COC(=O)[C@@H](CC=C)CC(=O)OC(C)(C)C)Cc1c[nH]c2ccccc12`, the cytotoxicity call is “inactive”.
With `COc1ccc(CN(C)C[C@H]2OCCCC[C@@H](C)Oc3ccc(NC(=O)Nc4cccc5ccccc45)cc3C(=O)N([C@H](C)CO)C[C@@H]2C)cc1`, the cytotoxicity call is “active”.
For the molecule `CCCCCCCCCC(=O)N[C@@H](Cc1c[nH]c2ccccc12)C(=O)N[C@H](CC(N)=O)C(=O)N[C@@H](CC(=O)O)C(=O)N[C@@H]1C(=O)NCC(=O)N[C@@H](CCCN)C(=O)N[C@@H](CC(=O)O)C(=O)N[C@H](C)C(=O)N[C@@H](CC(=O)O)C(=O)NCC(=O)N[C@H](CO)C(=O)N[C@@H]([C@H](C)CC(=O)O)C(=O)N[C@@H](CC(=O)c2ccccc2N)C(=O)O[C@@H]1C`, the cytotoxicity call is “inactive”.
As for `CN1CCN(C(=O)C[C@H]2C[C@H]3c4cc(NC(=O)c5ccc6c(c5)OCO6)ccc4O[C@H]3[C@@H](CO)O2)CC1`, the cytotoxicity call was “inactive”.
For the molecule `CC(C)NC(=O)Nc1cccc2c1O[C@H](CN(C)C(=O)Nc1ccc3c(c1)OCO3)[C@@H](C)CN([C@@H](C)CO)C2=O`, the cytotoxicity call is “inactive”.
Turning to `C[C@@H]1CN([C@H](C)CO)C(=O)Cc2cc(NS(=O)(=O)c3ccc(F)cc3)ccc2O[C@@H]1CN(C)Cc1ccc(Cl)c(Cl)c1`, the cytotoxicity call was “active”.
`COC1C(C(=O)O)OC(C)C(O)C1O.COC1OC(C(=O)O)C(O)C(O)C1O` (configuration not stated) [ALGINIC ACID [Mol Wt ~200,000; monomers shown] ]: the cytotoxicity call is “inactive”.
For `C[C@@H]1CN([C@H](C)CO)C(=O)c2cc(NC(=O)c3ccncc3)ccc2O[C@@H](C)CCCCO[C@H]1CN(C)C(=O)Nc1cccc2ccccc12`, the cytotoxicity call is “active”.
Turning to `C[C@H](CO)N1C[C@H](C)[C@H](CN(C)C(=O)Nc2ccc(C(F)(F)F)cc2)OCCCC[C@H](C)Oc2ccc(NC(=O)Cc3ccccc3)cc2C1=O`, the cytotoxicity call was “inactive”.
As to `O=C1c2ccccc2C(=O)c2c(NCCNCCO)ccc(NCCNCCO)c21`, the cytotoxicity call was “active”.
As to `CCOCCOCCOc1oc(C(=O)NC2CCCCC2)c(-c2ccc(Cl)cc2)c1S(=O)(=O)c1ccc(Cl)cc1`, the cytotoxicity call is “inactive”.
